PubChem BioAssay
Potency and affinity values are given separately. Calls of active or inactive are those of the source. Unless noted, the rule behind the calls is not given here.

Target: Calcium-dependent protein kinase 1 (Plasmodium falciparum (isolate 3D7)) (UniProt P62344)
Assay: PfCDPK1 kinase inhibitors, biochemical, TCAMS library (AID 1159585; cut-off not given, nearly all actives have IC50 up to about 0.98 µM;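 note: inhibitors leave more ATP so luminescence rises with inhibition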)
Conditions: recombinant PfCDPK1, Kinase-Glo ATP depletion luminescence

Calcium-dependent protein kinase 1 (Plasmodium falciparum (isolate 3D7)), sequence (P62344 whole entry, looked up): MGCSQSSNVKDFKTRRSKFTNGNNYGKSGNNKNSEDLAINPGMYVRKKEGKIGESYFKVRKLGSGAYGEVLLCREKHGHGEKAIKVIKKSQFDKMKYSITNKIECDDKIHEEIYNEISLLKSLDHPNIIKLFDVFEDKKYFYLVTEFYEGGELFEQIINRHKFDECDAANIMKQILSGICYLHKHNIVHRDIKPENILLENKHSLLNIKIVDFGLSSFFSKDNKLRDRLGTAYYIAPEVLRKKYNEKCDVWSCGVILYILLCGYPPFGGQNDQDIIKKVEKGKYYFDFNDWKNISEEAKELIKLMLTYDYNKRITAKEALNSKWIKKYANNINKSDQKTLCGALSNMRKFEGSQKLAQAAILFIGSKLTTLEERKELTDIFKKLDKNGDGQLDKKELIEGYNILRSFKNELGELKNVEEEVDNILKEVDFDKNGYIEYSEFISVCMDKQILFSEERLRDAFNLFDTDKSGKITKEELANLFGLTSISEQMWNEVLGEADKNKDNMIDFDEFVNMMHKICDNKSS

outcome, inactive:
CCC(Nc1noc(-c2c(-c3ccccc3)noc2C)n1)c1ccccc1 (stereo not given), C=CCN1Cc2c(O)cccc2C(c2ccc(O)c(O)c2)C1 (stereo not given), Cc1cc(=O)c(-c2cccc(Oc3ccc(Cl)cc3)c2)c(C)[nH]1, COc1ccc2c(NN=CC=Cc3ccccc3)ccnc2c1, CCNc1cc(C(=O)N[C@@H](Cc2ccccc2)[C@H](O)CN[C@@H]2CCc3ccccc32)cc(N2CCCC2=O)c1, CC(C)(C)Oc1ccc(C[C@@H]2NC3(C(=O)N(Cc4ccc(Cl)c(Cl)c4)c4ccccc43)C3C(=O)N(c4ccc(Br)cc4)C(=O)C32)cc1 (stereo not given in full), CN(C)Cc1ccc(-c2cc3c(-c4ccc(CN(C)C)cc4)ccnc3[nH]2)cc1, CNC(=O)c1c(NC(=O)c2cccs2)sc2c1CCCC2, COc1ccccc1-c1nc2nc(N)nc(N)c2nc1-c1ccccc1OC, Cc1ccc(Cn2ncc(N3C[C@@H](C)N[C@@H](C)C3)c(Cl)c2=O)cc1NC(=O)Nc1ccc(-c2ccccc2)cc1, COc1ccc(-c2c3c(=O)n(C)c(=O)n(C)c3c3nnc4ccccc4n23)cc1, CCCCNCC(O)COc1ccccc1-c1ccc(N/N=C/c2cccc3ccccc23)nn1 (stereo not given), O=C(NCc1ccc(Cl)cc1)c1ccc(CN2CCCN(Cc3cccc(O)c3)CC2)cc1, N#Cc1cccc(C(O)CN(Cc2ccccc2)Cc2ccccc2)c1 (stereo not given), CCCN(CCC)CC(O)COc1ccccc1C(=O)Nc1ccccc1 (stereo not given), CCC(CC)CN1C(=O)C(c2ccccc2)(c2ccccc2)N=C1N, Fc1ccc2nc(-c3ccc(-c4ccc(CN5CCN(c6cnccn6)CC5)cc4)s3)[nH]c2c1, Cc1[nH]c(C)c(-c2ccc(Cl)cc2Cl)c(=O)c1Br, CCCCCCCC1CC(CC(=O)Nc2ccnc3ccc(OC)cc23)CN1 (stereo not given), CN1CCCN(Cc2ccc(-c3cccc(NC(=O)c4cccc(F)c4)c3)cc2)CC1, COc1ccc2c(=O)c(I)c(C)[nH]c2c1, CCN(CCCN1CCCCC1)c1cc(C)nc(Nc2ccc(Oc3ccccc3)cc2)n1, O=C(NC1CCCC1)c1ccc(N2CCC(NCc3cc4cc(Cl)ccc4[nH]3)CC2)cc1, Nc1ccc(Oc2ccc(Cc3cnc(N)nc3N)cc2)cc1, COc1ccc(CCn2c(=N)c(C(=O)NCc3cccnc3)cc3c(=O)n4ccccc4nc32)cc1, Cc1noc(C)c1-c1cccc(CNCc2cccc(-c3ccc(-c4nc5c(C)cccc5[nH]4)cc3)c2)c1, Cc1sc2ncnc(Sc3nc4ccccc4[nH]3)c2c1C, Fc1cccc(COc2ccc(Nc3ncnc4sc(C#C[C@H]5CCCN5)cc34)cc2F)c1, COc1cc2c(cc1OC)CN(CCCCNC(=O)c1ccc(NC(=O)c3cc(Cl)cc(Cl)c3)cc1)CC2, COc1ccc(NC(=O)[C@H](CC(C)C)Nc2ccnc(Nc3ccccc3)n2)cc1, c1ccc(Oc2ccc(Nc3nncc4ccccc34)cc2)cc1, O=C(Nc1ccc2ccccc2c1)c1ccc(CN2CCC(Cc3ccccc3)CC2)cc1, Cc1ccc2[nH]c(-c3ccc(/C=C/C(=O)NC4CCN(Cc5ccccc5)CC4)cc3)nc2c1C, Cc1cc(C(=O)Nc2ccc(OCc3ccccc3)cc2)on1, CCN(CC)CCNc1ccc(Nc2ccnc3cc4ccccc4cc23)cc1, O=C(NCCCCCN1CCCN(C(=O)Nc2ccc(F)c(C(F)(F)F)c2)CC1)[C@@H]1C[C@H]1c1ccc(Cl)c(Cl)c1, Cc1cc(NN=Cc2ccccc2[N+](=O)[O-])c2ccccc2n1, COc1cccc(CCc2cccc(CNC(C)=O)c2)c1, CC(C)[C@H]1CC[C@H](C)C[C@@H]1OC(=O)N[C@@H](Cc1ccc(O)cc1)C(=O)NC1CCN(Cc2ccc(OCCCN(C)C)cc2)C1 (stereo not given in full), CCNc1cc(C(=O)N[C@@H](Cc2ccccc2)[C@H](O)CNC(C)(C)Cc2cccc(OC)c2)cc(N2CCCC2=O)c1

Target: Plasmodium falciparum protein kinase 6 (PK6, PF3D7_1337100) (UniProt Q8IDW1)
Sequence (Q8IDW1 1-305): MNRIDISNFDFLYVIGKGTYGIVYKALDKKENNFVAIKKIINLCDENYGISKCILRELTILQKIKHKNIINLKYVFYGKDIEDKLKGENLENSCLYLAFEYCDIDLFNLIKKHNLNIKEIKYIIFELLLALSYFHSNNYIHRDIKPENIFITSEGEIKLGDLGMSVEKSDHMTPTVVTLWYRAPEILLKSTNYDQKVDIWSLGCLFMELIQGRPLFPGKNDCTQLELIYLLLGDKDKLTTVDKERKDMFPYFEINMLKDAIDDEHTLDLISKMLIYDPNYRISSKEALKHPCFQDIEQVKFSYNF
Assay: PfPK6 kinase inhibitors, biochemical, TCAMS library (AID 1159586)
Conditions: recombinant PfPK6, Kinase-Glo ATP depletion luminescence

outcome, inactive:
CCC(Nc1noc(-c2c(-c3ccccc3)noc2C)n1)c1ccccc1 (stereo not given), C=CCN1Cc2c(O)cccc2C(c2ccc(O)c(O)c2)C1 (stereo not given), Cc1cc(=O)c(-c2cccc(Oc3ccc(Cl)cc3)c2)c(C)[nH]1, COc1ccc2c(NN=CC=Cc3ccccc3)ccnc2c1, CCNc1cc(C(=O)N[C@@H](Cc2ccccc2)[C@H](O)CN[C@@H]2CCc3ccccc32)cc(N2CCCC2=O)c1, CC(C)(C)Oc1ccc(C[C@@H]2NC3(C(=O)N(Cc4ccc(Cl)c(Cl)c4)c4ccccc43)C3C(=O)N(c4ccc(Br)cc4)C(=O)C32)cc1 (stereo not given in full), CN(C)Cc1ccc(-c2cc3c(-c4ccc(CN(C)C)cc4)ccnc3[nH]2)cc1, CNC(=O)c1c(NC(=O)c2cccs2)sc2c1CCCC2, COc1ccccc1-c1nc2nc(N)nc(N)c2nc1-c1ccccc1OC, Cc1ccc(Cn2ncc(N3C[C@@H](C)N[C@@H](C)C3)c(Cl)c2=O)cc1NC(=O)Nc1ccc(-c2ccccc2)cc1, COc1ccc(-c2c3c(=O)n(C)c(=O)n(C)c3c3nnc4ccccc4n23)cc1, CCCCNCC(O)COc1ccccc1-c1ccc(N/N=C/c2cccc3ccccc23)nn1 (stereo not given), O=C(NCc1ccc(Cl)cc1)c1ccc(CN2CCCN(Cc3cccc(O)c3)CC2)cc1, N#Cc1cccc(C(O)CN(Cc2ccccc2)Cc2ccccc2)c1 (stereo not given), CCCN(CCC)CC(O)COc1ccccc1C(=O)Nc1ccccc1 (stereo not given), CCC(CC)CN1C(=O)C(c2ccccc2)(c2ccccc2)N=C1N, Fc1ccc2nc(-c3ccc(-c4ccc(CN5CCN(c6cnccn6)CC5)cc4)s3)[nH]c2c1, Cc1[nH]c(C)c(-c2ccc(Cl)cc2Cl)c(=O)c1Br, CCCCCCCC1CC(CC(=O)Nc2ccnc3ccc(OC)cc23)CN1 (stereo not given), CN1CCCN(Cc2ccc(-c3cccc(NC(=O)c4cccc(F)c4)c3)cc2)CC1, COc1ccc2c(=O)c(I)c(C)[nH]c2c1, CCN(CCCN1CCCCC1)c1cc(C)nc(Nc2ccc(Oc3ccccc3)cc2)n1, O=C(NC1CCCC1)c1ccc(N2CCC(NCc3cc4cc(Cl)ccc4[nH]3)CC2)cc1, Nc1ccc(Oc2ccc(Cc3cnc(N)nc3N)cc2)cc1, COc1ccc(CCn2c(=N)c(C(=O)NCc3cccnc3)cc3c(=O)n4ccccc4nc32)cc1, Cc1noc(C)c1-c1cccc(CNCc2cccc(-c3ccc(-c4nc5c(C)cccc5[nH]4)cc3)c2)c1, Cc1sc2ncnc(Sc3nc4ccccc4[nH]3)c2c1C, Fc1cccc(COc2ccc(Nc3ncnc4sc(C#C[C@H]5CCCN5)cc34)cc2F)c1, COc1cc2c(cc1OC)CN(CCCCNC(=O)c1ccc(NC(=O)c3cc(Cl)cc(Cl)c3)cc1)CC2, COc1ccc(NC(=O)[C@H](CC(C)C)Nc2ccnc(Nc3ccccc3)n2)cc1, c1ccc(Oc2ccc(Nc3nncc4ccccc34)cc2)cc1, O=C(Nc1ccc2ccccc2c1)c1ccc(CN2CCC(Cc3ccccc3)CC2)cc1, Cc1ccc2[nH]c(-c3ccc(/C=C/C(=O)NC4CCN(Cc5ccccc5)CC4)cc3)nc2c1C, Cc1cc(C(=O)Nc2ccc(OCc3ccccc3)cc2)on1, CCN(CC)CCNc1ccc(Nc2ccnc3cc4ccccc4cc23)cc1, O=C(NCCCCCN1CCCN(C(=O)Nc2ccc(F)c(C(F)(F)F)c2)CC1)[C@@H]1C[C@H]1c1ccc(Cl)c(Cl)c1, Cc1cc(NN=Cc2ccccc2[N+](=O)[O-])c2ccccc2n1, COc1cccc(CCc2cccc(CNC(C)=O)c2)c1, CC(C)[C@H]1CC[C@H](C)C[C@@H]1OC(=O)N[C@@H](Cc1ccc(O)cc1)C(=O)NC1CCN(Cc2ccc(OCCCN(C)C)cc2)C1 (stereo not given in full), CCNc1cc(C(=O)N[C@@H](Cc2ccccc2)[C@H](O)CNC(C)(C)Cc2cccc(OC)c2)cc(N2CCCC2=O)c1
